Test results published in the supplement of paper PMC6555819.

What was measured:
Experiment in all cases: PBM binding z-score (relative to random genomic background probes); higher = stronger binding; sequences stand for … in GC…GCGATTGACAGCGTAGAATGAAGG
[1] = system: FXR:RXRa (NR concentration 270 nM, RXRa partner concentration 90 nM)
Summary of the method: (§1)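 Binding buffer was PBS pH 7.4 with 2% milk, 0.02% Triton X-100, 1 mM DTT, 0.2 mg/mL BSA and 0.4 mg/ml salmon testes DNA. In it, ligand-free nuclear receptor dimers were incubated 1 h on custom Agilent 4×180K protein-binding microarrays carrying double-stranded probes. Antibodies against each partner (one per run) detected binding, and z-scores were calculated against random background probes after regression normalization of scanned fluorescence.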

[2] = system: LXRa:RXRa (NR concentration 270 nM, RXRa partner concentration 90 nM)
Summary of the method: as §1

[3] = system: LXRa homodimer (NR concentration 270 nM)
Summary of the method: as §1

[4] = system: LXRb:RXRa (NR concentration 270 nM, RXRa partner concentration 90 nM)
Summary of the method: as §1

[5] = system: LXRb homodimer (NR concentration 270 nM)
Summary of the method: as §1

[6] = system: PPARa:RXRa (NR concentration 270 nM, RXRa partner concentration 90 nM)
Summary of the method: as §1

[7] = system: PPARg:RXRa (NR concentration 180 nM, RXRa partner concentration 90 nM)
Summary of the method: as §1

[8] = system: PPARg:RXRa 270nM:90nM, anti-RXR (NR concentration 270 nM, RXRa partner concentration 90 nM)
Summary of the method: as §1

[9] = system: PPARg:RXRa 30nM:10nM, anti-RXR (NR concentration 30 nM, RXRa partner concentration 10 nM)
Summary of the method: as §1

[10] = system: PPARg:RXRa 90nM:30nM, anti-RXR (NR concentration 90 nM, RXRa partner concentration 30 nM)
Summary of the method: as §1

| Sequence | PBM binding z-score [1] | PBM binding z-score [2] | PBM binding z-score [3] | PBM binding z-score [4] | PBM binding z-score [5] | PBM binding z-score [6] | PBM binding z-score [7] | PBM binding z-score [8] | PBM binding z-score [9] | PBM binding z-score [10] |
| --- | --- | --- | --- | --- | --- | --- | --- | --- | --- | --- |
| CGTCCAAGGTCAGCAGGTCAGTGATAGCGACGTG | 5.6 | 3.86 | 0.399 | 2.59 | -0.265 | 4.52 | 4.13 | 4.45 | 1.15 | 3.05 |
| GCGACTGGGGCAAAGCAGGTTGCCATAAGGTTGG | -0.377 | -0.798 | -0.715 | -0.849 | -1.26 | 0.461 | 0.599 | 1.15 | -0.358 | 0.243 |
| CATACAGGGTCAGCTAGGTCAGAGTAGGGACGGC | 5.34 | 3.88 | 0.985 | 3.24 | 0.645 | 4.72 | 4.42 | 3.93 | 0.846 | 2.42 |
| CAAACTAGCTCACCGGAAGGTCAAAGTCCGCATG | 2.99 | 3.06 | 3.46 | 3.43 | 1.02 | 3.16 | 0.628 | 1.58 | 0.364 | 0.774 |
| CCTAGCAGGCCAGCGTCACTCAAGCATTTCGCTT | -0.634 | -0.323 | -0.436 | -0.45 | -0.612 | -0.652 | -0.466 | -1.02 | -1.25 | -0.939 |
| GCAGACGGGTGAAACGCAGGTAACTCAGGGTGGC | -0.349 | -0.337 | -0.751 | -0.502 | -1.12 | 0.266 | 0.241 | -0.502 | -0.732 | -0.536 |
| CAAACTAGGTCACGGAGGTCAAAGTCCGTGCGTA | 7.4 | 6.23 | 6.45 | 5.9 | 1.36 | 6.83 | 10.4 | 8.3 | 7.09 | 8.25 |
| AGTCAAAGTTCATCTAGGTAACGGAAGATATGCT | 6.87 | 6.02 | 4.37 | 3.7 | 1.73 | 4.86 | 6.85 | 6.48 | 3.55 | 5.62 |
| CCTACTGGGCCAAAAAGGTTATTGATGCCGATAA | -0.207 | 0.612 | 0.14 | 1.08 | -0.751 | 2.15 | 0.965 | 1.85 | 0.374 | 1.29 |
| CTCGAGAGGTCGGTTGAGGTGAGTATACGGATAA | 2.48 | 1.8 | -0.0602 | 2.2 | -0.474 | 2.93 | 0.425 | 0.591 | -0.178 | 0.092 |
| GCGACTGGGGCAAAGCAGGCTACCATAAGGTTGG | -0.319 | -0.696 | -0.699 | -0.682 | -0.971 | 0.527 | 0.941 | 0.966 | -0.413 | 0.272 |
| CCTATTTGGTCAGGAGGTCACACACCGGATATGA | 3.94 | 3.62 | 2.35 | 3.64 | 1.25 | 4.34 | 3.42 | 4.03 | 1.66 | 3.23 |
| ATATGTACGTTATCGGGTCATTCAGTTTGCGCAT | 2.05 | 2.01 | 1.02 | 2.32 | 1.03 | 2.67 | 1.3 | 1.35 | 0.0555 | 0.972 |
| AGAATGAGGTTATTACGATCAGGGAATTGCGGTC | 2.01 | 1.7 | 0.373 | 1.49 | 0.0914 | 2.66 | 1.55 | 1.88 | 0.584 | 1.11 |
| CCAGACAGGTGAGGAGGTAACTCAGCCTCGATTA | -0.0226 | 0.276 | 0.253 | 0.35 | -0.29 | 0.831 | 0.403 | 0.546 | -0.128 | 0.0478 |
| TCTCCGAGGACACGAAAGGTCAGAGCTCGACATC | 3.26 | 3.9 | 2.63 | 3.48 | 0.562 | 3.68 | 1.53 | 2.82 | 2.39 | 2.44 |
| CGTCCAAGGTCATAGGTCAGTGAAGAGATGACGG | 7.34 | 5.78 | 1.65 | 4.74 | 1.02 | 6.22 | 7.76 | 7.27 | 5.12 | 7.07 |
| ACAGACAGGTGATGGAGGTAACTCAGGCTATCAT | -0.104 | -0.199 | -0.062 | -0.121 | -0.598 | 0.109 | 0.789 | -0.241 | -0.252 | -0.291 |
| TAGCCTAGGTCATGCGGGCGAGTATAGTGTCGGC | 3.79 | 2.5 | 0.369 | 1.21 | -0.906 | 3.32 | 2.45 | 2.08 | -0.413 | 1.37 |
